Screening data deposited in PubChem BioAssay by National Center for Advancing Translational Sciences (NCATS).
FLuc counter: counter-screen for miR-21 project: firefly luciferase inhibitors or activators; P08659; purified FLuc, Km substrates, luminescence inhibition; Potency, µM (top dose mostly 57.5 µM), for inactives: top-dose activity change, negative = inhibition, usual class: inhibitors; 360,000 tested, 6.9% active;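 note: plate controls were vehicle for no effect and reference inhibitor for full effect; nearly all actives have a fitted effect of over 55% in size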
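Purified P. pyralis luciferase, 10 nM final, with Km-level 10 uM D-luciferin and 10 uM ATP in 50 mM Tris acetate pH 7.5, 10 mM Mg acetate, 0.01% Tween-20, 0.05% BSA; 6-point qHTS titration about 60 µM downward; luminescence read.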
SMN2 splice up: SMN2 splice variant enhancement; HEK293 SMN2-luciferase splicing reporter, luminescence, 30-36 h; Potency, µM (top dose mostly 46.1 µM), without a hit: at the highest dose activity change, positive = activation, most hits filed as activators; 210,000 tested, 2.8% active; AID 1458; note: % of control where 0% means no effect; nearly all actives have a fitted effect of over 55% in size
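HEK293 cells carry an SMN2 minigene-luciferase reporter in which exon 7 inclusion puts luciferase in frame. Cells were seeded at 2000 cells/well, attached for 10-12 hours, then exposed to compounds for 30-36 hours at 37C before ONE-Glo luminescence.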
NPC1 prom act: activators of NPC1 promoter | Huh7 NPC1 promoter luciferase reporter, 24 h | Potency, µM (series often up to 9.22 µM), inactives show at the highest dose activation, usual class: activators | 320,000 tested, 2.4% active | AID 485313; note: % of control where 0% means no effect; nearly all actives have a fitted effect of over 60% in size
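NPC1 promoter–luciferase Huh7 cells; 24 h compound; luminescence.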
ELG1 DNA repair: ELG1-dependent DNA repair inhibition | HEK293T ELG1-luciferase reporter, luminescence, 16 h; DNA damage induced by 5-fluorouridine | Potency, µM (top dose mostly 46.1 µM), for the others: top-dose activity change, negative = inhibition, hits mostly inhibitors | 330,000 tested, 2.3% active | AID 504467; note: % is set by controls: 0 for no effect and ±100 for the full control effect; nearly all actives have a fitted effect of over 55% in size
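In this reporter screen, reduction of luminescence relative to DMSO vehicle indicated activity. Compounds and 5-fluorouridine were added together to 2,000 cells per well, incubated for 16 hr at 37 °C, then developed with ONE-Glo.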
Rab9 prom act: activates the Rab9 promoter | 320,000 tested, 2.8% active | Potency, µM (series often up to 9.22 µM), inactives show at the highest dose activation, negative = inhibition, actives largely listed as activators | Huh7 Rab9 promoter-luciferase reporter, luminescence, 24 h; note: % of control where 0% means no effect; nearly all actives have a fitted effect of over 60% in size
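Stable Rab9-luc Huh7, 1500 cells/well, 2 h settle; cmpd in DMSO, 24 h, 37 °C/5% CO2; luciferase reagent 10 min RT; luminescence.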
ELG1 genotoxic: induces genotoxicity in HEK293T cells with luciferase-tagged ELG1 | HEK293T ELG1-luciferase reporter, luminescence, 16 h | Potency, µM (series often up to 46 µM), for the others: at the highest dose activity change, positive = activation, hits mostly activators | 330,000 tested, 1.3% active | AID 504466; note: % of control where 0% means no effect; nearly all actives have a fitted effect of over 60% in size
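DMSO vehicle served as control against compound-treated ELG1-luciferase HEK293T cells; exposure lasted 16 hr at 37 °C and 5% CO2, followed by ONE-Glo luminescence detection after 30 min.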
ELG1 FLuc counter: luciferase inhibition in cell-free luciferin readout for ELG1 hits; Potency, µM (top dose mostly 46.1 µM), for the others: top-dose activity change, negative = inhibition, usual class: inhibitors; 350 tested, 3% active; shares compounds with ELG1 DNA repair; cell-free firefly luciferase luminescence counter-screen, ViewLux; note: % is set by controls: 0 for no effect and ±100 for the full control effect
ELG1-Luc inh: inhibits ELG1-dependent DNA repair in HEK293T cells, confirmed | shares compounds with ELG1 DNA repair | HEK293T ELG1-luciferase levels, luminescence; cells co-treated with 5-fluorouridine | Potency, µM (highest dose often 46.1 µM), for the others: at the highest dose activity change, negative = inhibition, most hits filed as inhibitors | 670 tested, 68% active | AID 624248; note: % is set by controls: 0 for no effect and ±100 for the full control effect; nearly all actives have a fitted effect of over 55% in size
Target sequence (Q96QE3 whole entry, looked up): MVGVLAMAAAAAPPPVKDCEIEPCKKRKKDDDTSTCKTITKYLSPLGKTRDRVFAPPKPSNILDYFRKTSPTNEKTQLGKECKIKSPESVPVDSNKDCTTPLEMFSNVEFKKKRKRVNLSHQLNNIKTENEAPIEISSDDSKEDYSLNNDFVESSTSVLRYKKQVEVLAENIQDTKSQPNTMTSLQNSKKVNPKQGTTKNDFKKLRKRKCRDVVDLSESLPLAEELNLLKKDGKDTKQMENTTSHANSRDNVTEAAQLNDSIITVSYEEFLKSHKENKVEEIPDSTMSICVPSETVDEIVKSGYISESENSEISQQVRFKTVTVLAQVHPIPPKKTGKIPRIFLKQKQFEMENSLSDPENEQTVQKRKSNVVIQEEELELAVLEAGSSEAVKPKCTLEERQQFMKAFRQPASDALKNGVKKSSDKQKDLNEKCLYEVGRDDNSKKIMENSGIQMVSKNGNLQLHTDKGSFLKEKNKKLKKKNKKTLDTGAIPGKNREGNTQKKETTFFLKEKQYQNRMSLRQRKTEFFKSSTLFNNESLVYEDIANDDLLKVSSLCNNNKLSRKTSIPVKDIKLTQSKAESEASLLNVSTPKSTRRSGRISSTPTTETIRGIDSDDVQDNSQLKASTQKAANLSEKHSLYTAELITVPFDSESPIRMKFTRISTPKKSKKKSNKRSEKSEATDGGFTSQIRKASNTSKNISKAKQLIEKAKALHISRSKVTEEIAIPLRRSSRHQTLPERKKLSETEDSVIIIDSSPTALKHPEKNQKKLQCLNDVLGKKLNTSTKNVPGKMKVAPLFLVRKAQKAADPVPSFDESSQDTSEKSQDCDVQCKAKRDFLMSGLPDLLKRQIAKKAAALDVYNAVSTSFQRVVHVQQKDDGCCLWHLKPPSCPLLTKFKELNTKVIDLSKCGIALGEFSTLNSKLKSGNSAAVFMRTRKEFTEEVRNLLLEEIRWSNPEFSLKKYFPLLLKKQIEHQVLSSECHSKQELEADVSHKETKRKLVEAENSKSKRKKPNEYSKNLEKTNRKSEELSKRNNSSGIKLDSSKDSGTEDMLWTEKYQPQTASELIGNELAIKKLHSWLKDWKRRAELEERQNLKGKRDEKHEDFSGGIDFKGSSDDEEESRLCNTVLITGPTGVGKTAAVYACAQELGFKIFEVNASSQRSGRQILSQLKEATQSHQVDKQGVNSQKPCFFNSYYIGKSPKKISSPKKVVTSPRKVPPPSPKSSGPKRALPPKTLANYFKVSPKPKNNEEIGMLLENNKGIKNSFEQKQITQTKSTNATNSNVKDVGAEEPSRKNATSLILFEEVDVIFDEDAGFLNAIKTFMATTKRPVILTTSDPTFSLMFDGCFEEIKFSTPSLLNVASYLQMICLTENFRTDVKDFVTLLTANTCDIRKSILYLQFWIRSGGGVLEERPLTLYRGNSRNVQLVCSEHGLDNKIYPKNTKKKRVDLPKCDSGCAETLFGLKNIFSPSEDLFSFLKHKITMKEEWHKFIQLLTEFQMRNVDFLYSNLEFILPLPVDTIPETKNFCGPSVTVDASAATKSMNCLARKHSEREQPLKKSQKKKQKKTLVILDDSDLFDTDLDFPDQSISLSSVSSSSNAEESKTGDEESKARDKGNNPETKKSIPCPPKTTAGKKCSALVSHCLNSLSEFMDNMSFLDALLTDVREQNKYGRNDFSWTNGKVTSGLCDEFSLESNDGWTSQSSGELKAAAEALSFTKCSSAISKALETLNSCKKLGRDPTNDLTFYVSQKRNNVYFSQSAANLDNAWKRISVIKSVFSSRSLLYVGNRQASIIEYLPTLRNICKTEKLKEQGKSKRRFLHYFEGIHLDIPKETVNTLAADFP
ELG1-Luc MMS: inhibits ELG1-dependent repair under MMS stimulation in HEK293T cells | 670 tested, 53% active | shares compounds with ELG1 DNA repair | HEK293T luciferase-tagged ELG1 level, MMS stimulated | Potency, µM (series often up to 46.1 µM), inactives show at the highest dose activity change, negative = inhibition, hits mostly inhibitors | AID 624249; note: % is set by controls: 0 for no effect and ±100 for the full control effect; nearly all actives have a fitted effect of over 60% in size
ELG1 5-FU: confirmation of ELG1 repair inhibitors: viability with 5FU. shares compounds with ELG1 DNA repair. Potency, µM (highest dose often 46.1 µM), for the others: top-dose activity change, negative = viability loss, most hits filed as cytotoxic. 670 tested, under 10 active. cell viability with 5-FU, ELG1-dependent repair;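 note: ELG1-luc HEK293T cells cotreated with 5-fluorouridine at 10 µM final; viability measured 16 h after compound addition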
ELG1 MMS cell: confirmation of ELG1 repair inhibitors: viability with MMS | shares compounds with ELG1 DNA repair | Cell viability with MMS, ELG1-dependent DNA repair | Potency, µM (top dose mostly 46.1 µM), inactives show at the top dose activity change, negative = viability loss, hits mostly cytotoxic | 670 tested, 33% active | AID 624251;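 note: ELG1-luc HEK293T cells co-treated with 10 µM MMS; viability read 16 h after compound addition; % is set by controls: 0 for no effect and ±100 for the full control effect; nearly all actives have a fitted effect of over 60% in size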
ELG1 unstim viab: unstimulated viability counter-screen for ELG1 repair hits | shares compounds with ELG1 DNA repair | cell viability counter-screen, unstimulated, luminescence | Potency, µM (titrated, usually from 45.9 µM), inactives show at the top dose activity change, negative = loss of viability, most hits filed as cytotoxic | 900 tested, 8% active;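 note: compound exposure lasted 16 hours before reading; % is set by controls: 0 for no effect and ±100 for the full control effect; nearly all actives have a fitted effect of over 55% in size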
FLuc biochem: counter-screen for ELG1 repair inhibitors: firefly luciferase inhibition; shares compounds with ELG1 DNA repair; purified firefly luciferase, luminescence counter-screen; Potency, µM (top dose mostly 57.5 µM), inactives show top-dose activity, negative = inhibition, hits mostly inhibitors; 350 tested, 10% active; note: % is set by controls: 0 for no effect and ±100 for the full control effect
* hit, by the source's call; ? = inconclusive; nt = not tested or not shown. Hits are enriched below; roughly 9.4% of the tested compounds scored in any of these assays. Calls come from the whole dose curve; as a rule, active = well fitted curve in the direction sought with a large enough effect; inconclusive = small, poorly fitted or top-dose-only effect, or another doubt; inactive = no such curve, though single readings can be large; an effect the other way counts as inactive or inconclusive. Potency is the fitted concentration of half-maximal effect.

SMILES	FLuc counter	SMN2 splice up	NPC1 prom act	ELG1 DNA repair	Rab9 prom act	ELG1 genotoxic	ELG1-Luc inh	ELG1-Luc MMS	ELG1 5-FU	ELG1 MMS cell	ELG1 unstim viab	others
CCOC(=O)c1[nH]c(C)c(CCC(=O)Nc2ccc(N(CC)CC)cc2C)c1C	0.6%	nt	nt	nt	nt	nt	nt	nt	nt	nt	nt
CCCOC(=O)c1ccc(OCC(O)Cn2c(C)nc3ccccc32)cc1 (centres undefined)	2.8%	-88.0%	-21.8%	1.46µM*	-30.8%	10.3µM*	?	1.77µM*	-4.0%	1.99µM*	?
CC(NC(=O)C1CCCC1)C1CC2CCC1C2 (centres undefined)	-10.1%	-13.0%	-7.7%	4.11µM*	18.9%	-3.0%	19.8%	?	4.0%	-4.6%	8.6%
Cc1cccc(-c2noc(-c3ccc(NC4CCCC4)c([N+](=O)[O-])c3)n2)c1	-19.6%	nt	nt	nt	nt	nt	nt	nt	nt	nt	nt
CC(NC(=O)c1nn(C)c2c1CSc1ccccc1-2)c1ccccc1 (centres undefined)	4.7%	nt	nt	nt	nt	nt	nt	nt	nt	nt	nt
CCn1ccc2cc(S(=O)(=O)N3CCC(C(=O)NCCc4ccccc4Cl)CC3)ccc21	-1.2%	nt	nt	nt	nt	nt	nt	nt	nt	nt	nt
COc1ccc(OC)c(NC(=O)c2ccc3c(=O)n(CCc4ccccc4)c(=S)[nH]c3c2)c1	2.8%	-48.3%	-20.5%	1.46µM*	-17.1%	1.0%	?	0.56µM*	-11.2%	0.628µM*	?
O=C(CSc1nnc(-c2ccc(F)cc2)o1)Nc1ccc(S(=O)(=O)N2CCCCCC2)cc1	1.2%	nt	-2.6%	-3.3%	-3.8%	-0.3%	nt	nt	nt	nt	?	ELG1 FLuc counter=-4.5%;FLuc biochem=-6.6%
COc1ccc(N2CCN(C(=O)c3ccc4c(=O)n(CCc5ccc(OC)c(OC)c5)c(=O)[nH]c4c3)CC2)cc1	-1.6%	-59.0%	-24.9%	1.83µM*	-16.6%	-11.8%	15.8µM*	12.5µM*	7.0%	?	?
CCCCCn1c(=O)[nH]c2cc(C(=O)N3CCN(Cc4ccc5c(c4)OCO5)CC3)ccc2c1=O	1.4%	-89.2%	-27.1%	0.461µM*	-38.8%	-6.1%	?	0.223µM*	-6.0%	0.223µM*	?	ELG1 FLuc counter=-18.4%;FLuc biochem=-12.0%
COc1cc2ncnc(NCCc3ccccc3)c2cc1OC	-6.8%	-19.0%	-5.0%	?	-13.8%	-10.8%	nt	nt	nt	nt	nt
O=C(NC1CCCCCCC1)c1cc(COc2ccc3ncccc3c2)on1	-19.1%	-60.8%	-33.6%	1.64µM*	-38.7%	-12.4%	17.7µM*	1.12µM*	-2.8%	1.41µM*	?	ELG1 FLuc counter=-12.4%;FLuc biochem=?
CNC(=S)N1N=C(c2ccc(C)cc2)CC1c1ccc(Br)cc1 (centres undefined)	-14.2%	-5.2%	-1.8%	?	0.6%	11.6%	nt	nt	nt	nt	nt
CCCCOc1ccc(CNC(=O)C2CCCN(c3nnc(-n4c(C)ccc4C)s3)C2)cc1 (centres undefined)	-5.3%	-32.0%	nt	nt	nt	nt	nt	nt	nt	nt	nt
O=C(CN1C(=O)NC2(CCCC2)C1=O)OCc1ccccc1F	-1.8%	nt	-3.1%	20.6%	2.7%	0.7%	nt	nt	nt	nt	nt
CCOC(=O)N1CCN(C(=O)c2cc(COc3ccc4ncccc4c3)on2)CC1	-7.5%	nt	-22.1%	9.2µM*	-37.3%	-12.6%	19.9µM*	5.61µM*	-0.3%	4.45µM*	14.1µM*	ELG1 FLuc counter=-5.4%;FLuc biochem=-3.3%
Cc1nn(Cc2ccc(Cl)cc2Cl)c(C)c1NC(=O)c1sc2ccccc2c1Cl	-2.1%	-14.2%	-4.0%	-2.5%	-20.8%	-0.9%	nt	nt	nt	nt	nt
O=C(/C=C/c1ccc(S(=O)(=O)N2CCOCC2)cc1)N1CCN(c2ccc(F)cc2)CC1	3.1%	nt	-3.3%	2.31µM*	-24.9%	-11.4%	-27.9%	7.06µM*	-4.7%	?	?	ELG1 FLuc counter=-0.2%;FLuc biochem=-15.2%
Cc1cc2c(cc1S(=O)(=O)CCC(=O)N1CCC(C)CC1)OCC(=O)N2	-17.7%	nt	nt	nt	nt	nt	nt	nt	nt	nt	nt
Cc1ccccc1-c1nnc(SCC(=O)Nc2cccnc2Cl)o1	nt	nt	nt	?	nt	2.06µM*	nt	nt	nt	nt	25µM*
CSc1nc(O)c(Nc2cccc(Cl)c2)c(=O)[nH]1	2.5%	nt	-1.5%	-3.5%	-1.8%	0.1%	nt	nt	nt	nt	nt
CCC(=O)NNc1nc2c(F)cc(F)cc2s1	2.7%	7.3%	-0.9%	11.9%	0.3%	3.5%	nt	nt	nt	nt	nt
Cc1nc(NC(=O)c2c(-c3ccccc3Cl)noc2C)sc1C	-3.9%	nt	1.5%	2.91µM*	-6.1%	-8.4%	?	0.499µM*	?	6.0%	-16.0%
